Screening results (PubChem)
Compounds with a hit are over-represented: about 2.4% of the library has one in this group of screens.
FEN1 inhibitor: qHTS Assay for the Inhibitors of Human Flap endonuclease 1 (FEN1); P39748; Recombinant FEN1 flap cleavage, fluorescence, 15 min; Potency, µM (top dose mostly 114 µM), inactives show at the highest dose activity change, negative = inhibition, most hits filed as inhibitors; 0.35% of 390,000 active; also: % is scaled to controls: 0 for no effect and ±100 for the full control effect; nearly all actives have a fitted effect of over 65% in size
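Recombinant FEN1 (10 nM) was preincubated with pin-transferred compounds for 15 min at room temperature, then flap DNA substrate (50 nM final) was added. Plates were read at 0 and 15 min, and normalized concentration–response data were fitted to a four-parameter Hill equation.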
Pol eta inh: qHTS for Inhibitors of Polymerase Eta. AID 588591, 2011. DNA polymerase eta (Homo sapiens), Q9Y253. Potency, µM (highest dose often 114 µM), inactives show top-dose activity change, negative = inhibition, most hits filed as inhibitors. recombinant Pol eta, fluorescent DNA replication assay. 1.2% of 390,000 active; also: % is scaled to controls: 0 for no effect and ±100 for the full control effect
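Fluorescent replication assay: 50 nM final substrate added after a 15 min room-temperature compound preincubation with 10 nM enzyme. Signal taken at 0 min and again at 10 min.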
POLB inh: qHTS Assay for Inhibitors of DNA Polymerase Beta | P06746 | Pol beta primer extension/strand displacement, fluorescence kinetic | Potency, µM (highest dose often 114 µM), inactives show at the top dose activity change, negative = inhibition, actives largely listed as inhibitors | 1.3% of 340,000 active | AID 485314, 2010; also: % is scaled to controls: 0 for no effect and ±100 for the full control effect
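Pol beta (10 nM) was preincubated with compound for 15 min at room temperature. The reaction was then started with 50 nM substrate and read immediately and after a further 10 min at room temperature.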
WRN inhibitor: qHTS for Inhibitors of WRN Helicase; Bifunctional 3'-5' exonuclease/ATP-dependent helicase WRN (Homo sapiens), Q14191; 0.46% of 360,000 active; WRN helicase unwinding, fluorescent forked duplex, kinetic; AID 651768, 2012; Potency, µM (top dose mostly 114 µM), inactives show top-dose activity change, negative = inhibition, usual class: inhibitors; also: % is scaled to controls: 0 for no effect and ±100 for the full control effect; nearly all actives have a fitted effect of over 55% in size
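Fluorescence dequenching readout, ex 525 nm/em 598 nm, kinetic mode: forked duplex DNA (100 nM final) with adjacent fluorophore and quencher unwound by WRN (20 nM final) with 2 mM ATP. Compound preincubation 15 min, room temperature.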
Pol kappa inh: qHTS for Inhibitors of Polymerase Kappa. 0.53% of 400,000 active. purified Pol kappa, fluorescent DNA synthesis assay, 10 min. DNA polymerase kappa (Homo sapiens), Q9UBT6. Potency, µM (top dose mostly 107 µM), inactives show top-dose activity, negative = inhibition, most hits filed as inhibitors; also: % is scaled to controls: 0 for no effect and ±100 for the full control effect
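Inhibition of 10 nM Pol kappa is measured by a fluorescent read-out at 0 and 10 min following addition of 50 nM substrate (final), with a 15-min room-temperature compound preincubation.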
Pol iota inh: qHTS for Inhibitors of Polymerase Iota | DNA polymerase iota (Homo sapiens), Q9UNA4 | Pol iota fluorescent replication assay, 10 min | Potency, µM (highest dose often 115 µM), for the others: at the top dose activity, negative = inhibition, usual class: inhibitors | 1% of 390,000 active | AID 588590, 2011
Target sequence (Q9UNA4 whole entry, looked up): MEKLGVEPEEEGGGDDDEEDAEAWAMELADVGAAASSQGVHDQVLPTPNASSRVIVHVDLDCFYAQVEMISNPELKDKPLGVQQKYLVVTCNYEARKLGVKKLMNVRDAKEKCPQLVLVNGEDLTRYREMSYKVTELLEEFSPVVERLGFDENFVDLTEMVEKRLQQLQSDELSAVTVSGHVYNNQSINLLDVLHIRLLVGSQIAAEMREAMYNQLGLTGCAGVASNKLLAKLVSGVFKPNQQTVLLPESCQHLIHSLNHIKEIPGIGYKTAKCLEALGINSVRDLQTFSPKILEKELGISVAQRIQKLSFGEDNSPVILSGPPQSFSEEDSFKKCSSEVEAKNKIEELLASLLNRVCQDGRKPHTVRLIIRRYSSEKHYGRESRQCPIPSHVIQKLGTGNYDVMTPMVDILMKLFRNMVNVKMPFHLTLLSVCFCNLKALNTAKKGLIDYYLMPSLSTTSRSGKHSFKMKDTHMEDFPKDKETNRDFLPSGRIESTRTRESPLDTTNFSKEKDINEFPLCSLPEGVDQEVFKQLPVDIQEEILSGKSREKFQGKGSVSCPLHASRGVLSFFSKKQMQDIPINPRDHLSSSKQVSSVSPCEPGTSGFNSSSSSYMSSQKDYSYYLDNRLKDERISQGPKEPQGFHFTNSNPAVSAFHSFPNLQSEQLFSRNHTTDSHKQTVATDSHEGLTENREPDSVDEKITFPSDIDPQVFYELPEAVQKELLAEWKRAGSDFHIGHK
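Pol iota at 10 nM preincubated 15 min with compounds at room temperature; reaction started with fluorescent substrate, 50 nM final. Fluorescence read kinetically at 0 and 10 min; buffer-only wells as negative control.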
An asterisk follows results filed as active; ? = inconclusive; · = no result given; [ ] = dose if it differs, or a comment. Calls follow the shape of the dose curve; as a rule, active = well fitted curve in the direction sought with a large enough effect; inconclusive = small, poorly fitted or top-dose-only effect, or another doubt; inactive = no such curve, though single readings can be large; an effect the other way counts as inactive or inconclusive. Potency is read from the fitted curve at half-maximal effect.

SMILES	FEN1 inhibitor	Pol eta inh	POLB inh	WRN inhibitor	Pol kappa inh	Pol iota inh
CCc1ccc(NC(=O)Cn2cnc3sc(C)c(S(=O)(=O)N4CCN(c5ccccc5OC)CC4)c3c2=O)cc1	10.2%	-24.4%	0.4%	·	5.1%	25.5%
CCn1cc(C(=O)O)c(=O)c2cc(F)c(N3CCN(C(=S)Nc4ccccc4OC)CC3)cc21	-28.3%	9.7%	0.0%	5.4%	4.7%	-8.5%
CC1CCN(c2nc3c(S(=O)(=O)c4cccc(Cl)c4)nnn3c3ccsc23)CC1	0.3%	-2.7%	?	·	-8.8%	19.7%
CCOc1cc(/C=C2\C(=O)N(c3ccc(C(N)=O)cc3)N=C2C)ccc1OC(=O)c1cccs1	-2.4%	50.1µM*	0.1%	?	-5.1%	?
O=C1C[C@@H](c2ccccc2Cl)N1S(=O)(=O)c1ccccc1[N+](=O)[O-]	13.9%	·	·	·	-4.0%	-9.2%
O=C(NCCc1ccccc1)c1cccc(Br)n1	·	·	·	·	-10.3%	·
CCc1nnc(N/N=C/c2ccccc2Cl)n1N	?	4.1%	14.1%	-6.9%	-21.1%	?
Cc1cccc(C)c1NC(=O)Cn1c(=O)n(Cc2ccc(C(=O)NCc3ccco3)cc2)c(=O)c2sccc21	-5.8%	·	44.7µM*	·	-21.2%	44.7µM*
CC12CN3CC(C)(CN(C1)C3c1c[nH]c3ccccc13)C2=O (configuration not stated)	-0.5%	-16.4%	2.3%	-18.4%[57.1 µM]	-1.8%	83.5%
O=C(NCc1ccco1)c1cccc2c1C(=O)c1ccc(N3CCC(Cc4ccccc4)CC3)cc1S2(=O)=O	-14.9%	-14.2%	·	-4.1%	-29.0%	-4.4%
CCC1CCCCC1	·	·	·	·	14.5%[60.1 µM]	·
CCCOc1ccc(-c2nc(SCc3ccccc3)[nH]c(=O)c2C#N)cc1OC	-4.6%	-2.5%	50.1µM*	-23.6%	-6.7%	34.8%
Cc1ccc(-c2ccc(CCC(=O)O)n2-c2ccc(C)c(Cl)c2)cc1	8.4%	5.6%	?	·	-0.3%	15.6%
O=C(Nc1ccccc1Cl)c1ccc2nccnc2c1	-16.9%	?	36.1%	-2.3%[11.6 µM]	?	?
Cc1cc(C(=O)COC(=O)c2ccc(O)cc2)c(C)n1CC1CCCO1 (configuration not stated)	-5.0%	-23.7%	29.2%	3.3%[11.6 µM]	?	89.1µM*
O=C(Nc1cccc(OCc2cc(=O)n3ccccc3n2)c1)Nc1cccc(C(F)(F)F)c1	-2.0%	5.3%	-14.5%	·	-9.8%[60.1 µM]	-22.3%
O=C(NCCCN1CCCC1=O)c1ccc2c(=O)n(Cc3ccco3)c(=S)[nH]c2c1	-2.5%	-7.2%	31.6µM*	-6.8%	1.8%	?
Cc1cccc(C(=O)OCc2cc(=O)n3nc(-c4cccs4)sc3n2)c1	-14.2%	?	20µM*	·	?	89.1µM*
Cc1nc(Sc2nnnn2C2CC2)c2c(-c3ccccc3)csc2n1	-5.2%	·	·	·	4.8%	1.0%
NC(=O)[C@@H]1CCNc2c(I)cc([N+](=O)[O-])cc2C(=O)N[C@@H](CCC(=O)O)C(=O)N[C@@H](CO)C(=O)N1	-2.2%	22.4µM*	-7.0%	-15.2%[57.1 µM]	?	?
O=C(COc1ccccc1F)OCc1cc(=O)n2nc(-c3cccs3)sc2n1	7.8%	-28.5%	31.6µM*	·	-15.6%	?
N#C/C(=C/c1ccccc1)c1nn(CCO)c(N)c1C#N	4.8%	-1.3%	6.7%	-5.3%	-0.7%	11.8%
C[n+]1c(/C=C/c2ccc(O)cc2)ccc2ccccc21	?	-26.3%	15.8µM*	-21.6%	-29.4%	?
CC1=Nc2ccccc2/C1=C/c1c(N)n2c(S(=O)(=O)CC(C)C)nsc2nc1=O	-28.3%	39.8µM*	?	?	-31.2%	19.4%
CN(C)c1ccc(/C=C2\SC(=O)N(CCc3nnc(N)s3)C2=O)cc1	2.1%	-11.3%	?	-12.4%	-18.4%	50.1µM*
Cc1nnc(N/N=C/c2c(Cl)cccc2Cl)n1N	12.0%	-18.4%	-10.5%	-12.4%	5.3%	11.2µM*
